# BCLXL inh = Bcl-xL (human) inhibition | GST-Bcl-xL / FITC-Bim BH3 peptide fluorescence polarization | 320,000 compounds, 0.7% hits | inhibition, % at 10.9 µM;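 active = inhibition above the mean of all tested compounds plus 3 SD, cutoff set per campaign, cut at about 30% in these data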;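 note: 0% = DMSO wells and 100% = unlabeled Bim-BH3 peptide competitor; inhibitors lower millipolarization by displacing the labeled peptide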
# EBV gp42 block = inhibitors of Epstein-Barr virus glycoprotein 42; Fluorescence polarization binding assay, mP read-out; 220,000 compounds, 0.42% hits; AID 1085; Q1HVG2; inhibition, % (tested at 21.74 µM); in the data active = inhibition above about 50%
# E coli Lon inh = E. coli protease La inhibition. P0A9M0. purified E. coli Lon protease, fluorescence polarization. inhibition, % at 7.94 µM. 360,000 compounds, 0.42% hits. AID 602123; in the data active = inhibition above about 13%, passing the limit was not always enough;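 note: 0% = enzyme with probe and DMSO and 100% = no enzyme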
# Target sequence (P0A9M0 whole entry, looked up): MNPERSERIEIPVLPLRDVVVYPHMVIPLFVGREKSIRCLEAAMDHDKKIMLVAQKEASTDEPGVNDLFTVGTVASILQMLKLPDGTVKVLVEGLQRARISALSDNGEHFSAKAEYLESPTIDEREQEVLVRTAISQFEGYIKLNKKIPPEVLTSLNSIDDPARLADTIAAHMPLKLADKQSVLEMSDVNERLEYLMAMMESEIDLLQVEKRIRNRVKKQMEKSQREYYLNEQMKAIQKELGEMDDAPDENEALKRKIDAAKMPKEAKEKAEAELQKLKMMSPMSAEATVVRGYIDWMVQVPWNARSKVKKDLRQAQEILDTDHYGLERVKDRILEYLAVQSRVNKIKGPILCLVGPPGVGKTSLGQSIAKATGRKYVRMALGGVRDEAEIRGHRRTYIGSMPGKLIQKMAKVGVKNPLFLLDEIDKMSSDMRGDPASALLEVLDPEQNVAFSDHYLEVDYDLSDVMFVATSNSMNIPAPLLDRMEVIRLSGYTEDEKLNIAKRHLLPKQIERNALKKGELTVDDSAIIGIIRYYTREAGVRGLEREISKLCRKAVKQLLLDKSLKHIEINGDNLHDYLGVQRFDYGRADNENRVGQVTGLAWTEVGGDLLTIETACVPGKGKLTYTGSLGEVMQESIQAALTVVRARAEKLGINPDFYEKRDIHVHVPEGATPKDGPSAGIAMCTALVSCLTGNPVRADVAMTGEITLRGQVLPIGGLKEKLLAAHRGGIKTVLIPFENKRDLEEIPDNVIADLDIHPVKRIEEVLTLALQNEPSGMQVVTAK
# GLD-1 RNA inh = GLD-1-TGE RNA interaction inhibition (C. elegans). purified GLD-1 + fluorescein TGE RNA, fluorescence polarization. inhibition, % at 5.96 µM. 320,000 compounds, 0.44% hits. AID 2280;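 active = percent inhibition above a per-plate cutoff, the plate mean of test compounds plus 3 SD, cut at about 30% in these data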;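 note: 0% = DMSO wells with GLD-1 and probe and 100% = wells lacking GLD-1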
# MEX-5 binding = C. elegans MEX-5 TCR-2 RNA binding activity; Q9XUB2; MEX-5/FITC-TCR2 RNA binding, fluorescence polarization; active compounds read low; activity score (negative = inhibition of binding), % at 10 µM; 300,000 compounds, 0.38% hits; AID 1832;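 active = inhibition past about -25% in most replicates, and total fluorescence under double the plate's negative control median, limit read from the data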;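 note: 0% = DMSO and -100% = 5 µM competing unlabeled TCR2 RNA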
# Numbers without * were called inactive; / = no result shown. Hits are enriched below; roughly 1.3% of the tested compounds scored in any of these assays.
SMILES,BCLXL inh,EBV gp42 block,E coli Lon inh,GLD-1 RNA inh,MEX-5 binding
CCC(=O)Nc1nc(C)c(-c2csc(Nc3ccc(C(=O)O)cc3)n2)s1,/,/,-5,/,2
CCCN(C(=O)c1cnccn1)c1c(N)n(Cc2ccccc2)c(=O)[nH]c1=O,3,/,-16,5,/
CC1Cc2nc(SCC(=O)NCC3CCCO3)n(-c3ccc(F)cc3)c(=O)c2S1 (stereo unspecified),64*,/,5,0,-2
COc1ccc(S(=O)(=O)/N=C2/NC(=O)/C(=C\c3cc(OC)c(OC)cc3[N+](=O)[O-])S2)cc1,16,-2,-3,1,-10
COc1ccc(NC(=S)NNC(=O)Cn2nc([N+](=O)[O-])cc2C)cc1,2,0,-2,6,-2
O=C(N1CCOCC1)N1CCC(n2nnc3cc(F)ccc32)CC1,76*,42,7,40*,-27*
O=C1CCC/C1=c1\s/c(=C\c2cccnc2)c(=O)n1-c1ccccc1,-3,-22,-9,3,-26*
Cc1ccc(O)c(N=CC2=C(O)c3ccccc3C2=O)c1,38*,21,-10,14,-22
CN1CCc2cccc3c2[C@H]1Cc1ccc(O)c(O)c1-3,36*,-1,3,7,-84*
CCCCN1C(=O)/C(=C/C=C2\Oc3ccccc3N2CC)SC1=S,/,104*,-467,/,-28*
CC(=O)NCc1ccc(S(=O)(=O)NC(C(=O)O)C(C)C)cc1 (stereo unspecified),2,-14,-6,7,2
Cc1cc(O)c(C=O)c2c1C(=O)Oc1c(CO)c(O)c3c(c1O2)C(O)OC3=O (stereo unspecified),48*,-1,72*,14,/
CSCC(C)N1CCC(n2nccc2NC(=O)c2ccccc2C)CC1 (stereo unspecified),38*,/,-5,23,-5
CCN(CC)CCNC(=O)c1ccc(NC(=O)C2CCN(c3ncnc4sc(C)c(C)c34)CC2)cc1,-17,/,0,-12,3
O=C(O)C1CC(O)CN1c1nc(Cl)ccc1[N+](=O)[O-] (stereo unspecified),37*,16,11,25,-4
COC(=O)CSc1[nH]c2ccc(Br)cc2c1[N+](=O)[O-],6,-3,-3,-2,-1
CCOc1ccc(N=C2NC(=O)S/C2=C\c2ccc(Cl)cc2)cc1,2,-14,1,3,-2
CC(=O)Nc1ccc(N=Cc2nc(-c3ccc(C)cc3)oc2O)cc1,89*,12,-14,31*,-31*
O=CN(Cc1nc2ccccc2[nH]1)c1ccc(C(=O)O)cc1,/,/,-14,/,/
CCOC(=O)C1CCCN(C(=O)c2[nH]c(C(F)(F)F)nc2-c2ccccc2)C1 (stereo unspecified),/,/,-7,/,/
CC(C)N1C(=S)SC(C)(C)C1n1oc(=O)n(-c2cccc(Cl)c2)c1=O (stereo unspecified),129*,-3,0,4,1
COc1ccc(C(=O)NCc2ccc3c(c2)cc(C)n3C)cc1,4,-9,15*,0,0
Cc1cccn2c(=O)c(/C=C(\C#N)S(=O)(=O)c3ccccc3)c(N3CCN(Cc4ccccc4)CC3)nc12,31*,/,10,10,1
Cc1ccc(N=Cc2nc(-c3ccc(C)cc3)oc2O)cc1,/,-19,0,/,-42*
NC(=O)C1CCN(C(=O)Cc2ccsc2)CC1,2,/,0,1,4
SMILES,BCLXL inh,EBV gp42 block,E coli Lon inh,GLD-1 RNA inh,MEX-5 binding
COc1cc2ccc(=O)oc2cc1OCC(O)C(C)(C)O (stereo unspecified),1,-17,-1,9,-2
CCOc1ccc2[nH]c(SCC(=O)OC)c([N+](=O)[O-])c2c1,39*,28,3,30,0
O=C(Cn1c2ccccc2c(=O)c2ccccc21)N/N=C/c1ccc(N2CCCC2)c([N+](=O)[O-])c1,4,74*,-3,8,0
N#C/C(=C\c1ccc([N+](=O)[O-])o1)C(=O)Nc1ccc(F)cc1,41*,6,-48,29,0
CC1CCCCN1CCNC(=O)c1cc2c(=O)n(C)c3ccccc3c2n1C (stereo unspecified),34*,8,3,-50,-6
COc1ccc(C(=O)N2C(=S)NC(=O)/C2=C\c2ccc(C)cc2)cc1,-20,-76,-75,-15,-28*
O=C(O)COc1ccccc1C(Nc1cccnc1)c1cc(Cl)c2cccnc2c1O (stereo unspecified),/,-9,13,/,-59*
CCCCC1=CC2=CC(=O)C(C)(OC(=O)CC)C(=O)C2=CN1CCN1CCOCC1 (stereo unspecified),31*,12,/,21,-10
COc1ccc(NC(=O)COC(=O)C2CCN(S(=O)(=O)c3cccs3)CC2)cc1,6,-1,4,-2,-1
COc1ccc(-c2c(C#N)c(N)nc3sc(C(=O)c4ccc(C)cc4)c(N)c23)cc1,-4,75*,-22,-3,-10
CC(C)CCN1CCN(Cc2cccc(C(F)(F)F)c2)CC1CCO (stereo unspecified),3,-11,6,8,0
O=C(COC(=O)c1c[nH]c2ccccc12)NC1CCCCC1,-3,/,-7,2,/
Cc1ccc(C(=O)Nc2ccon2)cc1S(=O)(=O)N1CCCC1,4,3,7,9,0
Cc1cc(F)ccc1NC(=O)C1CCCO1 (stereo unspecified),1,-9,-2,2,-2
O=C(O)c1ccccc1NS(=O)(=O)c1ccc(NNC(=S)Nc2ccc(OC(F)F)cc2)c([N+](=O)[O-])c1,/,19,-4,/,-42*
N#CC1=C(N)Oc2cc(N)ccc2C1c1ccc(F)cc1F (stereo unspecified),55*,/,-38,4,-1
N#Cc1c(N)sc2c1CCCCCC2,8,-24,-5,-1,0
Cc1cccn2c(=O)c3cc(C(N)=S)c(=N)n(CCCOC(C)C)c3nc12,34*,-7,-22,-2,-8
CC(C)NC(=O)c1cc(-c2cccs2)nc2ccccc12,10,/,1,2,5
CC[C@@]1(C(=O)OC)N[C@H](CN(C)C(=O)Nc2ccc(OC)cc2)[C@@H]2C(=O)N(Cc3ccccc3)C(=O)[C@@H]21,/,/,-6,2,/
COC/C=C/C1=CC2=CC(=O)C(C)(OC(=O)c3cnc4ccccc4n3)C(=O)C2=CO1 (stereo unspecified),74*,/,/,58*,-42*
COc1ccc(NC(=O)c2ccc(Cl)nc2)cc1S(=O)(=O)N1CCOCC1,4,/,-6,2,/
CCOc1ccc(N2C(=O)CC(Cc3cc(C)cc(C)c3)C2=O)cc1 (stereo unspecified),/,/,-6,/,0
O=[N+]([O-])c1ccc(/C=C/C2=NN(c3ccccc3)C(c3ccco3)C2)cc1 (stereo unspecified),67*,-22,-149,-20,/
NC1=NC(=O)C2(COC(c3cccnc3)OC2)S1 (stereo unspecified),86*,-13,-3,5,-2
c1ccc(-c2cn3nc4c(nc3n2)CCCC4)cc1,112*,63*,7,91*,-37*
O=C(CCNS(=O)(=O)c1ccc(Br)cc1)NCc1ccco1,1,/,-5,-5,-4
COc1ccc2cc(/C=C/C(=O)N3CCN(CC(=O)N4CCCCCC4)CC3)ccc2c1,3,/,4,2,1
O=C1C(C=Nc2ccccc2O)=C(O)c2ccccc21,8,-7,-2,5,0
CC(C)NCCCCOc1ccc(Br)cc1Cl,1,-7,-7,-1,-1
